A selection: hits, their analogues and other compounds. The true share with any hit is near 1.2%.
Mm-Cpn inhibitor: Inhibitors of TCP-1 ring complex (TRiC) of Methanococcus maripaludis (MmCpn): qHTS | Potency, µM (highest dose often 76.9 µM), without a hit: at the highest dose activity, negative = inhibition, actives largely listed as inhibitors | 0.031% of 330,000 active | Chaperonin Mm-Cpn (Methanococcus maripaludis) | purified Mm-Cpn ATPase, ADP Transcreener TR-FRET; active = well fitted inhibition curve with a large enough effect; inconclusive = small, poorly fitted or top-dose-only effect; also: potency is read from the fitted curve at half-maximal effect; % is scaled to controls: 0 for no effect and ±100 for the full control effect; nearly all actives have a fitted effect of over 80% in size
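Quantitative HTS used 25 nM Mm-CPN and 10 uM ATP in magnesium/KCl Tris buffer, pH 7.4, with 1 mM DTT. Hydrolysis ran 30 min at 37°C; ADP was read by HTRF.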
TSHR antag: Antagonists of the Thyroid Stimulating Hormone Receptor: HTS campaign. Thyrotropin receptor (Homo sapiens), P16473. TSHR-expressing cells, TSH-stimulated cAMP HTRF, 2 h; stronger effect = lower value. activity change, negative = inhibition, % at 11.5 µM. 0.2% of 330,000 active. AID 504810, 2011;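 active = activity change below a set negative limit, meaning inhibition stronger than a set level, cut at about -70% in these data; inconclusive = activity change between two set negative limits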; also: % is scaled to controls: 0 for no effect and ±100 for the full control effect
Target sequence (P16473 whole entry, looked up): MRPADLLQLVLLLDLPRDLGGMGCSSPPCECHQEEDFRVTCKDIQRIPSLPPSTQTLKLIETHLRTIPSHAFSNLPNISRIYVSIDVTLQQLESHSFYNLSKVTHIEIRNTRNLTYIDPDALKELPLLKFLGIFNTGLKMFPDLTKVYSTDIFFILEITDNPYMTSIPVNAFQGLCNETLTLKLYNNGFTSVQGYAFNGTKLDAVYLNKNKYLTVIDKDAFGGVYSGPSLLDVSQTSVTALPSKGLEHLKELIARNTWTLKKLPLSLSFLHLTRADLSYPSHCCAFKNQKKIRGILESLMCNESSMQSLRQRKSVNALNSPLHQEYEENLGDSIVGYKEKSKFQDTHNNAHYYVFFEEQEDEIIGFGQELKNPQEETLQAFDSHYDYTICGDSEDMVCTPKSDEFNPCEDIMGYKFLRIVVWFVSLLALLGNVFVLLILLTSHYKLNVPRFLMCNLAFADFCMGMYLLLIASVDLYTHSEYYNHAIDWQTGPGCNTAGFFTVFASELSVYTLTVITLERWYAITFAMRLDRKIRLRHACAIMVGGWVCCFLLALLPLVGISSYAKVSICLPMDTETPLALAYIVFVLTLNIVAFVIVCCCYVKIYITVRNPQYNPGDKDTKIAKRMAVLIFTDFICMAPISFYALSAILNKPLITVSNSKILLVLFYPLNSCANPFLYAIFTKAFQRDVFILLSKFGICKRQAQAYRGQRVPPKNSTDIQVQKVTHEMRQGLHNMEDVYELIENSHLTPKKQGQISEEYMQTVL
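Inhibition of cAMP made by TSHR-expressing cells under TSH stimulation (4nM final, EC80; 2 h, 37 deg C) is quantified with a one-step lysis HTRF kit, anti-cAMP cryptate versus cAMP-d2.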
gsp agonist: qHTS for Agonist of gsp, the Etiologic Mutation Responsible for Fibrous Dysplasia/McCune-Albright Syndrome: qHTS; gsp mutant cells, cAMP HTRF, 30 min; Potency, µM (series often up to 76.9 µM), inactives show at the top dose activation (cAMP increase), usual class: activators; 0.13% of 340,000 active; active = well fitted activation curve with a large enough effect; inconclusive = small, poorly fitted or top-dose-only effect, or another doubt; inactive = no such curve, though single readings can be large or run the other way; cell line not stated here;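 also: phosphodiesterase inhibitor Ro 20-1724 added with compounds to block cAMP breakdown; potency is read from the fitted curve at half-maximal effect; nearly all actives have a fitted effect of over 60% in size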
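Cells stably selected in G418 were plated at 2000/well, grown 16-24 hr, then given compounds in DMSO with the PDE inhibitor […] (300 uM solution added) for 30 min at 37C; cAMP was read by HTRF.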
uPA generation: qHTS for Inhibitors of Cell Surface uPA Generation. 0.31% of 330,000 active. cell surface uPA generation assay, qHTS. AID 540303, 2011. Potency, µM (highest dose often 38.3 µM), inactives show top-dose activity change, negative = inhibition, hits mostly inhibitors; active = well fitted inhibition curve with a large enough effect; inconclusive = small, poorly fitted or top-dose-only effect; inactive = no such curve, though single readings can be large or run the other way; tested in mouse RAW 264.7 cells; also: potency is read from the fitted curve at half-maximal effect; % is scaled to controls: 0 for no effect and ±100 for the full control effect; nearly all actives have a fitted effect of over 55% in size
gsp antagonist: qHTS for Antagonists of gsp, the Etiologic Mutation Responsible for Fibrous Dysplasia/McCune-Albright Syndrome: qHTS. AID 624288, 2012. Potency, µM (highest dose often 76.9 µM), without a hit: at the highest dose activity change, negative = inhibition, usual class: inhibitors. 0.4% of 340,000 active. gsp-mutant cells, cAMP HTRF, 30 min; calls by dose curve; cell line not stated here;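 also: intracellular cAMP measured with PDE inhibitor Ro 20-1724 present during compound exposure; potency is read from the fitted curve at half-maximal effect; % is scaled to controls: 0 for no effect and ±100 for the full control effect; nearly all actives have a fitted effect of over 65% in size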
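G418-selected cells were plated in DMEM/10% FBS for 16-24 h at 37C, then treated with compounds plus the PDE inhibitor […] (300 uM solution added) for 30 min at 37C. Intracellular cAMP was measured by HTRF after 30 min lysis at room temperature.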
CCT chaperon mod: High-Throughput Screening for Modulators of Cytosolic Chaperonin Activity | purified chaperonin ATPase assay, HTRF ADP detection, 30 min | AID 651819, 2012 | 0.3% of 360,000 active | activity change, % (test concentration not listed), hits read low; in the data active = activity change below about -30%; also: % is scaled to controls: 0 for no effect and ±100 for the full control effect
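Nucleotide hydrolysis assay: TRiC at 20–40 nM final (set by batch activity) with 10 uM ATP, 30 min at 37 °C, in presence of 76 uM compound. Detection by competitive ADP HTRF, 30 min ambient.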
Numbers without * were called inactive; [ ] = dose if it differs, or a comment.

For Cc1cccc(C)c1NC(=O)/C(=C/c1ccco1)c1ccccc1 the results were Mm-Cpn inhibitor -1%, TSHR antag 0, gsp agonist -15%, uPA generation -8%, gsp antagonist -10% and CCT chaperon mod 1.
Screening CCOc1cc(CNc2ccc(N(C)C)cc2)cc(Br)c1OCC(=O)NC(C)(C)C returned Mm-Cpn inhibitor 25µM*, TSHR antag -76*, gsp agonist -41%, uPA generation -4%, gsp antagonist inconclusive and CCT chaperon mod -4.
COc1ccccc1NC(=O)CSc1n[nH]c(-c2ccccn2)n1 was read as Mm-Cpn inhibitor 3%, TSHR antag -3, gsp agonist 9%[15.4 µM], gsp antagonist 3% and CCT chaperon mod -3.
CCOC(=O)N1CCN(C(=O)c2ccc3c(c2)NC(=O)/C(=C\c2ccc(OC)c(OC)c2)S3)CC1 was read as Mm-Cpn inhibitor 0%, TSHR antag -133*, gsp agonist 11%, uPA generation 3%, gsp antagonist 0% and CCT chaperon mod 0.
Cn1c(=O)c2ncn(CC(=O)Nc3ccc4c5c(cccc35)CC4)c2n(C)c1=O was read as Mm-Cpn inhibitor -5%, TSHR antag -8, gsp agonist 32µM*, uPA generation -2%, gsp antagonist -3% and CCT chaperon mod 2.
`O=c1cc(-c2ccccc2)c2ccc(O)c(CN3CCCCC3)c2o1` gave Mm-Cpn inhibitor -2%, TSHR antag -6, gsp agonist -20%, gsp antagonist 10% and CCT chaperon mod 0.
`CCNc1ccc(C(=O)OCC)cc1NC(=O)c1cccc(S(=O)(=O)N2CCOCC2)c1` gave Mm-Cpn inhibitor -1%, TSHR antag 15, gsp agonist 5%, uPA generation -4%, gsp antagonist -8% and CCT chaperon mod -1.
Screening Cc1cc(C)n2c(-c3ccccc3Cl)nnc2n1 returned Mm-Cpn inhibitor 0%, TSHR antag 0, gsp agonist -3%, uPA generation 4%, gsp antagonist 5% and CCT chaperon mod 1.
For Cc1ccc(S(=O)(=O)CCC(=O)NCCN2C(=O)S/C(=C\c3ccccc3)C2=O)cc1 the results were Mm-Cpn inhibitor 0%, TSHR antag -3, gsp agonist 4%, uPA generation -6%, gsp antagonist 50µM* and CCT chaperon mod -2.
For COc1ccc(NS(=O)(=O)c2ccc3c(c2)NC(=O)CCS3)cc1Cl the results were Mm-Cpn inhibitor 2%, TSHR antag -11, gsp agonist -13%, uPA generation -7%, gsp antagonist 16% and CCT chaperon mod 0.
`COc1c(OC)c(O)c2c(=O)cc(-c3c(O)cccc3O)oc2c1OC` gave TSHR antag -4, gsp agonist -26%, uPA generation 7.1µM*, gsp antagonist -3% and CCT chaperon mod 0.
Screening CCC(=O)Nc1sc2c(c1C#N)CC(C)(C)NC2(C)C returned Mm-Cpn inhibitor -1%, TSHR antag 1, gsp agonist 2%, uPA generation -3%, gsp antagonist 12% and CCT chaperon mod 3.
